Most compounds without a hit are left out; they make up all but 4.5% or so of the library.
aSyn UTR inh – MLPCN primary screen, SNCA 5' untranslated region; inhibition, % (tested at 7.5 µM); AID 1813; 300,000 compounds, 0.82% hits; alpha-synuclein 5'UTR reporter, inhibitor activity; in the data active = inhibition above about 60%;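 also: H4 neuroglioblastoma cells stably carrying SNCA 5'UTR luciferase fusion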
Mdm2 MdmX PPI – disrupts the human Mdm2-MdmX interaction | O15151+Q00987 | inhibition, % at 8 µM | 330,000 compounds, 3% hits | SaOS-2 split-luciferase Mdm2/MdmX complementation, luminescence | AID 485346;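 active = inhibition of at least 50% at 8 µM in the primary screen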
Gli-Sufu block – Gli-Sufu pathway antagonism; inhibition, % at 5 µM; Sufu-KO-LIGHT fibroblasts, Gli luciferase reporter luminescence; 340,000 compounds, 0.74% hits;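 active = inhibition above about 55%, limit read from the data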
CSC inhib – blocks cancer stem cells. 300,000 compounds, 1.1% hits. inhibition, % at 7.5 µM. AID 2717. cancer stem cell-like cells viability, luminescence; in the data active = inhibition above about 75%; tested in HMLE shEcad cells
Jurkat NFkB inh – inhibitors of the PMA/ionomycin-induced NF-kB reporter in Jurkat cells | PMA/ionomycin-induced NF-kB luciferase reporter, luminescence | inhibition, % at 4 µM | 330,000 compounds, 0.53% hits | AID 435003; in the data active = inhibition above about 50%
697 NFkB inh – lowers PMA/ionomycin-induced NF-kB signal in 697 B cells. 697 B-cell NF-kB luciferase reporter, 16 h. inhibition, % at 4 µM. 330,000 compounds, 0.33% hits. AID 435022; in the data active = inhibition above about 35%
Hits are given with their value; – = inactive; · = no result given.

SMILES | aSyn UTR inh | Mdm2 MdmX PPI | Gli-Sufu block | CSC inhib | Jurkat NFkB inh | 697 NFkB inh
CCN1CCN(Cc2ccc(NC(=O)c3ccc(C)c(NC(=O)c4csc(-c5ccncc5)n4)c3)cc2C(F)(F)F)CC1 | – | – | – | – | – | –
O=C(Nc1ccc2nc3n(c(=O)c2c1)CCCC3)c1cccc([N+](=O)[O-])c1 | – | – | – | – | – | –
CCn1nnc2cc(C(=O)NCCc3ccccc3F)ccc21 | 63.0 | – | – | – | – | –
C[C@]12c3[nH]c4cc(-c5ccco5)ccc4c3CCN1C(=O)[C@@H](CC(=O)NCCN1CCOCC1)C[C@@H]2C(=O)N1CCOCC1 | · | – | – | · | · | –
COc1cc(/C=C/c2cccc[n+]2C)ccc1OCC(=O)Nc1ccccc1C | – | – | – | – | – | –
Cc1c(C(=O)Nc2ccc(-c3nnc4n3CCCCC4)cc2)oc2c1ccc1ccccc12 | – | – | – | 117.0 | – | –
COc1ccc(/C=C/C(=O)c2cc(F)ccc2OC(=O)c2ccccc2OC)cc1OC | 68.0 | · | – | · | · | ·
COc1ccc(O)c(C(=O)CC(=O)c2ccncc2)c1 | · | · | – | · | · | ·
O=C(CN(C(=O)C1CSC(=O)C1)c1cccc(F)c1)NCc1ccc2c(c1)OCO2 (stereo not drawn) | – | – | – | – | – | –
CCN(CC)CCCNC(=S)N1CCN(c2nc(-c3ccc(F)cc3)cs2)CC1 | 132.8 | – | – | 93.3 | – | –
C/C(=N\N=C(/N)SC1CC(=O)N(c2ccc(Cl)c(Cl)c2)C1=O)c1cccs1 (stereo not drawn) | – | – | – | 78.7 | – | –
O=C(Nc1ccccn1)c1onc2c1CCCC2 | 96.4 | – | – | – | – | –
Oc1c(CN2CCOCC2)cc(COCc2ccccc2)c2cccnc12 | 114 | · | 61 | – | · | ·
O=C(Oc1c(Cl)cc(Cl)c2cccnc12)c1cccc([N+](=O)[O-])c1 | – | – | – | 176.8 | – | –
COc1ccc(CC2(c3ccccc3)NC(=O)NC2=O)cc1 (stereo not drawn) | · | · | – | · | · | ·
O=C(CNC(=O)c1ccc(Cl)cc1)c1ccc(Br)cc1 | – | – | – | – | – | –
NNC(=O)c1[nH]c2ccccc2c1-c1ccccc1 | 95.7 | – | – | – | – | –
CCOC(=O)C1=C(C)NC(C)=C(C(=O)OCC)C1C(=O)OCC(=O)N(C)C | – | – | – | – | – | –
Cc1cccc(NC(=O)c2cc3c(=O)n4ccccc4nc3s2)c1 | – | – | – | – | – | –
O=C(Nc1ccc(Oc2ccccc2)cc1)C1CCN(c2c3c(nc4ncnn24)CCC3)CC1 | – | – | 70.3 | – | – | –
Cc1ccc(NC(=O)Nc2cccn(Cc3c(F)cccc3Cl)c2=O)cc1 | – | – | – | – | – | –
COc1cccc(-c2sc3ccc(OC)cc3c2C#CCC(C)O)c1 (stereo not drawn) | · | – | – | 113.1 | – | –
CCC(C)NC(=O)c1cc(-c2ccc(OC)cc2)on1 (stereo not drawn) | – | – | – | · | – | –
Clc1ccc(N/N=C/c2cccnc2)cc1 | – | – | – | 85 | – | –
Cc1ccc2sc(C)cc(=O)c2c1 | · | · | – | · | · | ·
SMILES | aSyn UTR inh | Mdm2 MdmX PPI | Gli-Sufu block | CSC inhib | Jurkat NFkB inh | 697 NFkB inh
Cn1c2c(c(=O)n(C)c1=O)C(c1ccc(C(F)(F)F)cc1)CC(=O)N2 (stereo not drawn) | – | – | – | – | – | –
Oc1c(CN2CCN(c3ccccc3)CC2)cc(Br)c2cccnc12 | 85 | · | – | 114 | · | ·
CC1(C)C(=O)CC[C@@]2(C)[C@H]1CC[C@@]1(C)CC3=C(CC[C@@H]12)[C@@]1(C)CCC(=O)C(C)(C)[C@@H]1CC3 | · | – | · | – | – | –
CC(C)Oc1ccc(CNC(=O)Cn2c(=O)c3cccn3c3cccnc32)cc1 | – | – | – | – | – | –
Cc1cccc(-c2nc(Nc3cccc(O)c3)c3ccccc3n2)c1 | – | – | – | 81.2 | – | –
CCN(CC)CCCCCC(=O)Nc1ccccc1C(=O)Nc1ccccc1 | – | – | – | – | – | –
CC(C)CC(/C(O)=C(\C#N)c1nc2ccccc2[nH]1)N1C(=O)c2ccccc2C1=O (stereo not drawn) | 64.9 | – | – | · | – | –
COc1cc(-c2nc(-c3ccc(NC(=O)c4ccc(Br)o4)cc3)no2)cc(OC)c1OC | – | – | – | 76.9 | – | –
Cc1ccc2nc(-c3ccc(NC(=O)c4ccco4)cc3)[nH]c2c1 | – | – | – | · | – | –
Cc1ccc(NC(=O)c2ccsc2)cc1NS(C)(=O)=O | – | – | – | – | – | –
O=C1C(Nc2ccccc2)=C/C(=N/S(=O)(=O)c2cccs2)c2ccccc21 | – | · | – | 112.5 | · | ·
Cc1cc(C)nc(NC(=NCCc2c[nH]c3ccccc23)NC(=O)Nc2ccc(Cl)cc2)n1 | – | – | – | 97.0 | – | –
O=C(NCCC1=CCCCC1)C1CCC(CNc2nc(=S)[nH]c3ccccc23)CC1 (stereo not drawn) | 98.6 | – | – | – | – | –
CC(C)Oc1ccc(C(=O)OCC(=O)N2CCCc3ccccc32)cc1 | – | – | – | – | – | –
COC(=O)c1cccc(NC(=O)c2cccc([N+](=O)[O-])c2)c1 | – | – | – | – | – | –
C=CCNC(=O)NC(=O)COC(=O)/C=C/c1cccc([N+](=O)[O-])c1 | – | – | – | – | – | –
CCNC(=O)CSc1nc2ccccc2c(=O)n1-c1cc(OC)ccc1OC | – | – | – | – | – | –
CC(=O)Nc1ccc(-c2csc(NC(=O)Cc3cccc(F)c3)n2)cc1 | – | – | – | 90 | – | –
CCc1ccc([C@@H]2CC=C(C(=O)O)[C@H](c3ccc(F)cc3)N2S(=O)(=O)c2ccc(C)cc2)cc1 | · | – | – | – | – | –
CC/C(=N/NC(=O)c1ccccc1O)c1c(C)[nH]n(-c2ccccc2)c1=O | – | – | – | 81 | – | –
CN1/C(=C\C(=O)Nc2ccc(Br)cc2)C(C)(C)c2ccccc21 | – | – | – | 76.3 | – | –
CCCCn1c(C2CCCCC2)nc2cc3[nH]c(=O)c(C(C)C)nc3cc21 | – | – | – | 81 | – | –
COc1cccc(-c2sc3ccc(OC)cc3c2C#CC(C)(C)O)c1 | · | – | – | 117.8 | – | –
CCc1ccccc1Nc1nn2c(=O)c3ccc(C(=O)NCc4ccccn4)cc3nc2s1 | – | – | – | 83 | – | –
CC(C)N1CCN(Cc2ccc(-c3ccccc3)cc2)CC1CCO (stereo not drawn) | – | – | – | – | – | –
COc1ccc(-c2c(C(F)(F)F)[nH]n3c(=O)cc(-c4ccccc4)nc23)cc1 | – | – | – | 91.8 | – | –
CCOC(=O)N1CCN(C/C(Cl)=C/c2ccccc2)CC1 | – | – | – | – | – | –
O=C1COc2ccc(N3C(=O)C=CC3=O)cc2N1 | – | – | · | 89.3 | – | –
O=C(Oc1coc(CSc2ncccn2)cc1=O)c1cccc([N+](=O)[O-])c1 | – | – | – | – | – | –
COC(=O)c1ccc(COc2ccccc2/C=C(\C#N)C(=O)Nc2c(C)cc(C)cc2C)cc1 | – | – | – | 117.0 | – | –

Bioassay records: PubChem BioAssay, several laboratories
